From PubChem BioAssay
Shown are actives, neighbours in structure and some others; about 2.9% of the full set was active somewhere.
HEK293 tox: cytotoxicity in counter-screen for GLP-1R inverse agonists; HEK293 cAMP-luciferase reporter cells, luminescence, 24 h; Potency, µM (titrated, usually from 38.3 µM), for the others: at the highest dose activity change, negative = inhibition, most hits filed as inhibitors; 410,000 compounds, 0.13% hits; AID 624418;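 further: loss of luciferase light is scored as toxicity; potency means the concentration at half of the fitted maximal effect; on the % scale 0 is the no-effect control and ±100 the full control effect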
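Step one: seed cells (200 cells/uL, DMEM with 10% Nu serum, 1% pen-strep). Step two: 12-hour incubation at 37 deg C. Step three: pin 23 nL compound, incubate 24 hr. Step four: add luciferase reagent, read luminescence 12 min later.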
p53 reactivation: restores transcriptional activity of mutant p53 | H1299 p53-A138V BP100-luciferase reporter, luminescence, 24 h | Potency, µM (series often up to 92.2 µM), without a hit: at the top dose activity change, positive = activation, hits mostly activators | 320,000 compounds, 0.063% hits; further: potency means the concentration at half of the fitted maximal effect; % of control where 0% means no effect; nearly all actives have a fitted effect of over 45% in size
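H1299 (p53-null), stable ts p53-A138V + BP100-Luc; 1000 cells/well, Opti-MEM/10% FBS; cpd 4 pt, 1:5; 24 h, 37 deg C, 5% CO2; detection reagent 10 min RT; luminescence.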
ClpP mod: qHTS Assay for Activators of ClpP; Potency, µM (top dose mostly 57.5 µM), without a hit: top-dose activity change, negative = active; 340,000 compounds, 1.9% hits; purified B. subtilis ClpP, FRET peptide cleavage, 20 min; ATP-dependent Clp protease proteolytic subunit (Bacillus subtilis (strain 168)), P80244; active means well fitted falling curve with a large enough effect; inconclusive means small, poorly fitted or top-dose-only effect; inactive means no such curve, though single readings can be large or run the other way; further: potency means the concentration at half of the fitted maximal effect; the source files actives as falling curves though it sought activators and does not explain the sign; nearly all actives have a fitted effect of over 65% in size
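FRET quenching reversal measured ClpP activation: 10 microg/mL B. subtilis ClpP at pH 8 with the FRET-FV decapeptide, read at 430 nm after 320 nm excitation. The 20-min minus 0-min signal was scaled between DMSO/no-enzyme wells and ADEP (5.8 microM final).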
LDHA inh: blocks human lactate dehydrogenase A; AID 1347041; purified LDHA, NADH/diaphorase-resazurin fluorescence; active compounds read low; activity change, % (values are at about 110 or 230 µM); 480,000 compounds, 0.15% hits; in the data active means activity change below about -30%; inconclusive means mostly about -25% to -30%;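 further: plate controls were DMSO wells for no effect and wells without enzyme for full effect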
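LDH5 2 nM; NADH 0.06 mM, pyruvate 0.2 mM; 200 mM Tris pH 7.4, EDTA, Tween-20; 5 min RT. Detection: diaphorase 0.133 mg/mL + resazurin 37 µM, fluorescence ex540/em590 at 0 and 20 min; normalized to enzyme-free and DMSO wells.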
GLP-1R agonist: GLP-1 receptor (human) agonism. 380,000 compounds, 0.007% hits. AID 624172. Potency, µM (top dose mostly 45.6 µM), without a hit: at the top dose activation, most hits filed as activators. HEK293 GLP-1R CRE-luciferase, luminescence, 4-6 h; cells express a hypersensitive GLP-1R form. P43220; further: potency means the concentration at half of the fitted maximal effect; % of control where 0% means no effect
Target sequence (P43220 whole entry, looked up): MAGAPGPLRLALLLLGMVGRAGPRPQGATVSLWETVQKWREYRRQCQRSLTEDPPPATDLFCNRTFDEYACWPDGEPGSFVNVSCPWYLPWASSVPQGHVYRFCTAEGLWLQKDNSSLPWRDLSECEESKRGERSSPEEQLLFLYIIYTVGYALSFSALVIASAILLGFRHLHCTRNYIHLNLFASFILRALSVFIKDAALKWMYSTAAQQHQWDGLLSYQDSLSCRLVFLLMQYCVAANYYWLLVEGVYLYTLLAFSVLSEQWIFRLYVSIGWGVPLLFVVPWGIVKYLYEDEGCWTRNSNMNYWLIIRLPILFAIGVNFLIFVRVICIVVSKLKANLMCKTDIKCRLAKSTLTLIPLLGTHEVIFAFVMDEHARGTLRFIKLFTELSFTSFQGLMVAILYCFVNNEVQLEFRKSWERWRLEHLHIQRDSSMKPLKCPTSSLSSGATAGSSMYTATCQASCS
GLP-1R inv ag: GLP-1 receptor (human) inverse agonism; HEK293 GLP-1R CRE-luciferase, luminescence, 24 h; GLP-1R form is constitutively active; Potency, µM (top dose mostly 38.3 µM), for the others: top-dose activity change, negative = inhibition, most hits filed as inhibitors; 410,000 compounds, 1.6% hits; AID 624417; further: potency means the concentration at half of the fitted maximal effect; on the % scale 0 is the no-effect control and ±100 the full control effect; nearly all actives have a fitted effect of over 55% in size
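Stable HEK293 clone (constitutively active GLP-1R + cAMP-response luciferase); 200 cells/uL plated, 12 h pre-culture, compound 24 hr, 37 deg C/5% CO2; detection reagent 12 min RT; luminescence.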
* hit, by the source's call; u = inconclusive; x = no result given; ! = not confirmed by another sample. Unless noted, the call rests on the fitted dose curve; in most records, active means well fitted curve in the direction sought with a large enough effect; inconclusive means small, poorly fitted or top-dose-only effect, or another doubt; inactive means no such curve, though single readings can be large; an effect the other way counts as inactive or inconclusive.

SMILES	HEK293 tox	p53 reactivation	ClpP mod	LDHA inh	GLP-1R agonist	GLP-1R inv ag
Nc1ccc(-c2nc3c(Cl)c(N)ccc3[nH]2)cc1	-5%	-8%	28µM*	0	22%	107%
Cn1cnc2c1c(=O)n(Cc1cccc(Cl)c1)c(=O)n2C	-5%	0%	1%	-32*!	4%	8%
Cc1cccc(CN2C3=NCCCN3c3ccccc32)c1	u	-3%	1%	-5	7%	-10%
COc1ccc2[nH]c(C)c(CN3CCC(C)CC3)c(=O)c2c1	u	1%	10µM*	-2	0%	-28%
Cc1ccc(S(=O)(=O)NCCC(=O)N2CCC(Cc3ccccc3)CC2)cc1	-18%	1%	1%	0	16%	u
Cc1cc(N2CCOCC2)n2nc(-c3cccc(F)c3)cc2n1	1%	-17%	u	-4	-1%	6%
COc1ccc2noc3c2c1C(=O)c1ccccc1-3	u	x	1%	11	12%	u
CNc1c(C(=O)O)ccc2c1C(=O)c1ccccc1C2=O	-7%	45%	0%	1	2%	7%
COc1cccc([C@@H]2Oc3ccc(Br)cc3C(=O)[C@H]2OC(=O)NC2CCCC2)c1	0%	29%	1%	-6	-3%	11µM*
Cc1ccc(-c2nnc(SCC(=O)N/N=C/c3ccccc3C(=O)O)n2-c2ccccc2)cc1	x	0%	x	x	x	x
C[C@H](O)[C@@H]1C(=O)N2CCc3c([nH]c4ccccc34)[C@@H]2C[C@@H]1N(C)C(=O)Nc1cccc2ccccc12	23%	x	5%	14	1%	-12%
COc1ccc(OC)c(/C=N/NC(=O)CCc2ccc(O)c(O)c2)c1	1%	3%	8.9µM*	13	18%	21%
CC(C)c1nnc(NC(=O)c2cc(=O)c3cc(Cl)cc(Cl)c3o2)s1	x	x	x	-35*	x	x
CC1CN(C(=O)COC(=O)c2cnc(Cl)c(Cl)c2)CC(C)O1 (centres undefined)	10%	9%	32µM*	-12	-16%	2%
CC1CCN(CC(O)COC2CC(C)CCC2C(C)C)CC1 (centres undefined)	u	-2%	1%	-2	-1%	-22%
COCCNc1ncnc2c1cnn2-c1ccc(Cl)cc1	-3%	x	22µM*	-6	4%	-26%
CSc1ccc(CN(C)CC(=O)Nc2c(F)cccc2F)cc1	22%	-5%	x	-33*	8%	-27%
CN(CC(=O)Nc1cccc(F)c1)C(=O)CCN1C(=O)C2CC=CCC2C1=O (centres undefined)	6%	0%	-2%	-17	-4%	-6%
CCn1cnc2c(Nc3cc(F)cc(F)c3)nc(C(=O)COc3c(F)c(F)cc(F)c3F)nc21	x	x	x	-11	x	x
FC(F)(F)c1ccc(-n2ccnc2)nc1	6%	-2%	-6%	2	16%	u
CCCCN(C)c1c(C)nc2ccc(C(=O)NCCc3c[nH]c4ccccc34)cn12	-12%	x	1%	0	2%	u
Cc1ccnc(SCC(=O)c2ccc([N+](=O)[O-])cc2)n1	-1%	13%	16µM*	-10	5%	18%
CCOC(=O)c1cc2c(=O)n3ccccc3nc2n(CC(C)C)c1=NC(=O)c1ccco1	173%	-1%	7.1µM*	-4	9%	30%
Nc1ccc2oc(-c3ccccn3)nc2c1	5%	u	-5%	16	4%	8%
Cc1ccc(NC(=O)C2CCN(S(=O)(=O)c3cccs3)CC2)cc1C	3%	1%	-4%	-2	-9%	8.9µM*
Nc1c(N(Cc2ccccc2)C(=O)C2=COCCO2)c(=O)[nH]c(=O)n1Cc1ccccc1	x	x	x	0	x	x
COc1ccc(O)c(CN2CCCC(N3CCN(c4ccc(F)cc4)CC3)C2)c1 (centres undefined)	7%	x	-4%	5	3%	-23%
